The text below walks through data of PubChem BioAssay (NCI).

Common to all, as to test: NCI-60 one-dose screen, 48 h (100 = growth as untreated, 0 = no growth, -100 = all killed)
One assay has as its system HT29 colon. Conditions: 10 µM unless noted.
Another assay concerns SNB-75 CNS. As to conditions: 10 µM unless noted.
In another assay the test system is SNB-19 CNS. As to conditions: 10 µM unless noted.
A further assay has as its system U251 CNS. Conditions: 10 µM unless noted.
In the next assay the test system is PC-3 prostate. As to conditions: 10 µM unless noted.
In another assay the test system is SK-MEL-5 melanoma. Conditions: 10 µM unless noted.
In the next assay the test system is UACC-62 melanoma. Conditions: 10 µM unless noted.
In a further assay the test system is LOX IMVI melanoma. Conditions: 10 µM unless noted.
The next assay deals with SK-MEL-28 melanoma. As to conditions: 10 µM.
The next assay concerns SK-MEL-2 melanoma. As to conditions: 10 µM unless noted.
Another assay deals with EKVX NSCLC. Conditions: 10 µM unless noted.
In the next assay the test system is SN12C renal. As to conditions: 10 µM unless noted.
The next assay relates to UO-31 renal. As to conditions: 10 µM unless noted.
The next assay has as its system TK-10 renal. Conditions: 10 µM unless noted.
Another assay concerns ACHN renal. As to conditions: 10 µM unless noted.
The next assay deals with CAKI-1 renal. Conditions: 10 µM unless noted.
In a further assay the test system is A498 renal. Conditions: 10 µM unless noted.
The test system of the next assay is CCRF-CEM leukemia. Conditions: 10 µM unless noted.
The subject of another assay is MOLT-4 leukemia. Conditions: 10 µM unless noted.
The next assay deals with SR leukemia. Conditions: 10 µM unless noted.

Compounds without any hit were thinned out: in the full panel of roughly 83,000, 20% have a hit.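 Treatment: one concentration, 48 hours, 96-well format. Scoring: percent growth, with anything below 10 considered active.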 Values without a mark were called inactive. The source made the active and inactive calls.

On to `CSc1nc2c(c(=O)n1C)N=C1c3ccccc3C(=O)C1C(c1ccccc1)N2` (stereo not given), for which the growth was 52.2% in the assay on HT29 colon; 50% in the assay with SNB-75 CNS; 82.4% in the assay on SNB-19 CNS; 74.5% with U251 CNS; 64.9% in the assay with PC-3 prostate; 69.2% in the assay on SK-MEL-5 melanoma. The growth in the assay with UACC-62 melanoma is 107%; in the assay on LOX IMVI melanoma, 74.5%; in the assay on SK-MEL-28 melanoma, 72.5%; with SK-MEL-2 melanoma it was 66.2%; with EKVX NSCLC, 75.4%; in the assay on SN12C renal, 138%. The growth in the assay on UO-31 renal was 71.1%; in the assay on TK-10 renal, 101%; with ACHN renal it was 75.5%; in the assay with CAKI-1 renal, 53.4%; in the assay with A498 renal it was 99.9%; with CCRF-CEM leukemia, 82.6%. The growth with MOLT-4 leukemia is 84%; in the assay on SR leukemia it was 27.1%.

For the compound `COc1cc(/C=C2\CN(C)C/C(=C\c3cc(CN4CCOCC4)c(O)c(OC)c3)C2=O)cc(CN2CCOCC2)c1O`, the growth in the assay with HT29 colon was 6.39% (active); in the assay with SNB-75 CNS, 26.3%; with SNB-19 CNS it was 58.5%; with U251 CNS, 20.7%; in the assay with PC-3 prostate, 60.8%; in the assay with SK-MEL-5 melanoma, 72.3%. Moreover, the growth with UACC-62 melanoma was 35.8%; in the assay on LOX IMVI melanoma it was 11.7%; with SK-MEL-28 melanoma it was 77.3%; in the assay with SK-MEL-2 melanoma, 72.2%; in the assay with EKVX NSCLC, 80.6%; in the assay with SN12C renal it was 35%. Moreover, the growth in the assay with UO-31 renal is 76.6%; in the assay on TK-10 renal, 91.9%; with ACHN renal, 47.5%; with CAKI-1 renal, 82.7%; in the assay on A498 renal, 81.8%; in the assay with CCRF-CEM leukemia, 32.1%. Besides, the growth is 30% in the assay with MOLT-4 leukemia and 32.6% with SR leukemia.

Turning to `Cc1ccc2sc3c(NCCCNCCO)nc4ccccc4c3c(=O)c2c1`, the growth in the assay with HT29 colon was -65% (active); in the assay on SNB-75 CNS, 33.3%; in the assay on SNB-19 CNS, 68.5%; in the assay with U251 CNS it was -39.5% (active); in the assay with PC-3 prostate, 39.3%; in the assay with SK-MEL-5 melanoma, 85.6%. Besides, the growth with UACC-62 melanoma was -25.3% (active); in the assay with LOX IMVI melanoma it was -27.3% (active); with SK-MEL-28 melanoma, 79.8%; in the assay on SK-MEL-2 melanoma, 90.8%; in the assay on EKVX NSCLC, 57.3%; in the assay with SN12C renal it was 72.8%. The growth in the assay on UO-31 renal is 48.6%; with TK-10 renal, 66.9%; in the assay on ACHN renal it was 6.81% (active); with CAKI-1 renal, 56.7%; in the assay on A498 renal it was 65.8%; with CCRF-CEM leukemia, 10.8%. The growth in the assay with MOLT-4 leukemia was -39.3% (active); with SR leukemia it was 2.94% (active).

Turning to `Cn1c2c(c(=O)[nH]c1=O)NC1=C(C(=O)c3ccccc31)C1(C=C(O)c3ccccc31)N2` (stereo not given), the growth in the assay with HT29 colon was 113%; in the assay on SNB-75 CNS it was 92.1%; with SNB-19 CNS it was 114%; in the assay on U251 CNS it was 103%; in the assay on PC-3 prostate, 94.1%; in the assay with SK-MEL-5 melanoma, 111%. Besides, the growth was 116% with UACC-62 melanoma; 94.1% in the assay on LOX IMVI melanoma; 148% with SK-MEL-28 melanoma; 107% in the assay on SK-MEL-2 melanoma; 95.7% in the assay with EKVX NSCLC; 108% in the assay on SN12C renal. For the same compound, the growth with UO-31 renal is 77.6%; with TK-10 renal, 134%; in the assay on ACHN renal, 89.7%; in the assay with CAKI-1 renal, 86%; in the assay on A498 renal, 143%; in the assay on CCRF-CEM leukemia it was 107%. The figures for the growth in the assay on MOLT-4 leukemia and in the assay on SR leukemia were 121% and 47.6%, respectively.

For the compound `COC(=O)/C(CCC=C(C)C)=C1\[C@@H](OC(C)=O)C[C@@]2(C)[C@H]1C[C@@H](O)[C@H]1[C@@]3(C)CC[C@H](NCCO)[C@@H](C)[C@@H]3CC[C@@]12C`, the growth with HT29 colon was 104%; with SNB-75 CNS, 100%; with SNB-19 CNS, 98.4%; in the assay with U251 CNS, 103%; in the assay with PC-3 prostate, 102%; in the assay on SK-MEL-5 melanoma, 102%. The growth is 98% in the assay on UACC-62 melanoma; 94.2% in the assay on LOX IMVI melanoma; 106% with SK-MEL-28 melanoma; 109% in the assay on SK-MEL-2 melanoma; 99.6% in the assay with EKVX NSCLC; 105% with SN12C renal. In addition, the growth is 78.9% in the assay on UO-31 renal; 115% in the assay with TK-10 renal; 97.3% with ACHN renal; 91% with CAKI-1 renal; 101% in the assay with A498 renal; 101% in the assay with CCRF-CEM leukemia. In addition, the growth in the assay with MOLT-4 leukemia is 96.7%; in the assay with SR leukemia, 98.3%.

Consider `CC(C)c1ccc(S(=O)(=O)NC(=O)NC2CCCC2)cc1`, for which the growth in the assay with HT29 colon is 108%; in the assay on SNB-75 CNS, 101%; in the assay with SNB-19 CNS it was 100%; in the assay on U251 CNS, 101%; with PC-3 prostate, 99.9%; with SK-MEL-5 melanoma, 101%. Moreover, the growth with UACC-62 melanoma was 94.7%; in the assay on LOX IMVI melanoma, 97.7%; in the assay on SK-MEL-28 melanoma it was 103%; in the assay on SK-MEL-2 melanoma, 110%; in the assay with EKVX NSCLC it was 98.1%; with SN12C renal, 97.1%. In addition, the growth in the assay on UO-31 renal is 95.4%; in the assay with TK-10 renal, 101%; in the assay on ACHN renal, 103%; with CAKI-1 renal, 96.7%; in the assay on A498 renal, 102%; with CCRF-CEM leukemia, 98%. For the same compound, the figures for the growth in the assay on MOLT-4 leukemia and in the assay with SR leukemia were 94.6% and 95.6%, respectively.

Consider `Cc1ccccc1CNC(=O)C1CN(c2ccc(Cl)cc2)N(c2ccc(Cl)cc2)C1=O` (stereo not given), for which the growth with HT29 colon was 77%; in the assay on SNB-75 CNS it was 88%; in the assay with SNB-19 CNS, 89.5%; with U251 CNS, 89.7%; in the assay with PC-3 prostate it was 72.8%; with SK-MEL-5 melanoma, 86.2%. In addition, the growth with UACC-62 melanoma was 60.8%; with LOX IMVI melanoma it was 92.9%; in the assay with SK-MEL-28 melanoma, 91%; with SK-MEL-2 melanoma it was 91.8%; in the assay on EKVX NSCLC, 91.8%; in the assay on SN12C renal, 90.8%. The growth was 64.1% in the assay on UO-31 renal; 91.3% in the assay on TK-10 renal; 87.4% in the assay with ACHN renal; 71.6% in the assay on CAKI-1 renal; 86.2% in the assay with A498 renal; 84.3% with CCRF-CEM leukemia. Also, the growth with MOLT-4 leukemia was 81.1%; with SR leukemia, 59.8%.
